PubChem BioAssay AID1159580 (chemical genetic matrix, 2015)
Among all 5,500 compounds or so, about 2,000 (36%) were called active. Another 18% or so got no clear call; they are omitted. Rule as the data show it: active = normalized growth mostly below about 0.91 (no sharp cut-off); inconclusive = no clear call, values can overlap the other calls; inactive = mostly above about 0.92. Some of the results follow.

Assay: chemical genetic growth profiling, strain panel (AID 1159580);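 also: tested at 20 µM; growth read once vehicle control cultures reached saturation at 30 °C; 1 = growth at the plate median or of vehicle wells; lower values mean less growth of the strain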
Settings: growth OD

Measured: normalized growth

COc1ccc2c(c1OC)C(=O)O[C@@H]2[C@H]1c2cc3c(cc2CCN1C)OCO3
inactive: S. cerevisiae deletion strains, locus YJR075W, strain HOC1, hits give low values 1.02 | S. cerevisiae deletion strains, locus YKL009W, strain mrt4, hits give low values 1.03 | S. cerevisiae deletion strains, locus YKL068W, hits give low values 1.02 | S. cerevisiae deletion strains, locus YKL085W, strain MDH1 (second series), hits give low values 1.04 | S. cerevisiae deletion strains, locus YKL085W, strain MDH1, hits give low values 1.04 | S. cerevisiae deletion strains, locus YKL160W, strain elf1, hits give low values 0.974 | S. cerevisiae deletion strains, locus YKL190W, strain CNB1, hits give low values 1.02 | S. cerevisiae deletion strains, locus YKR001C, strain vps1, hits give low values 1.03 | S. cerevisiae deletion strains, locus YKR026C, strain gcn3, hits give low values 0.998 | S. cerevisiae deletion strains, locus YKR091W, strain srl3, hits give low values 0.997 | S. cerevisiae deletion strains, locus YLL001W, strain dnm1, hits give low values 0.994 | S. cerevisiae deletion strains, locus YLL026W, hits give low values 0.992 | S. cerevisiae deletion strains, locus YLL041C, strain sdh2, hits give low values 1 | S. cerevisiae deletion strains, locus YLR027C, strain aat2, hits give low values 0.996 | S. cerevisiae deletion strains, locus YLR039C, strain RIC1, hits give low values 1.07 | S. cerevisiae deletion strains, locus YLR058C, strain SHM2, hits give low values 1.02 | S. cerevisiae deletion strains, locus YLR102C, strain apc9, hits give low values 1.01 | S. cerevisiae deletion strains, locus YLR113W, strain HOG1, hits give low values 0.991 | S. cerevisiae deletion strains, locus YLR221C, strain rsa3, hits give low values 0.983 | S. cerevisiae deletion strains, locus YLR258W, strain gsy2, hits give low values 0.988 | S. cerevisiae deletion strains, locus YLR262C, strain YPT6 (second series), hits give low values 0.98 | S. cerevisiae deletion strains, locus YLR262C, strain YPT6, hits give low values 1.04 | S. cerevisiae deletion strains, locus YLR268W, strain sec22, hits give low values 1.01 | S. cerevisiae deletion strains, locus YLR320W, strain mms22, hits give low values 0.967 | S. cerevisiae deletion strains, locus YLR330W, strain CHS5, hits give low values 1.02 | S. cerevisiae deletion strains, locus YLR342W, strain FKS1 (second series), hits give low values 1.06 | S. cerevisiae deletion strains, locus YLR342W, strain FKS1, hits give low values 0.984 | S. cerevisiae deletion strains, locus YLR357W, strain rsc2, hits give low values 0.998 | S. cerevisiae deletion strains, locus YLR370C, strain arc18, hits give low values 1 | S. cerevisiae deletion strains, locus YLR371W, strain rom2, hits give low values 1.02 | S. cerevisiae deletion strains, locus YLR384C, strain iki3, hits give low values 0.983 | S. cerevisiae deletion strains, locus YLR418C, strain cdc73, hits give low values 1.02 | S. cerevisiae deletion strains, locus YML016C, strain PPZ1, hits give low values 1.01 | S. cerevisiae deletion strains, locus YML032C, strain rad52, hits give low values 1.03 | S. cerevisiae deletion strains, locus YML120C, strain ndi1, hits give low values 0.985 | S. cerevisiae deletion strains, locus YML124C, strain tub3, hits give low values 1.02 | S. cerevisiae deletion strains, locus YMR058W, strain fet3, hits give low values 0.998 | S. cerevisiae deletion strains, locus YMR078C, strain ctf18, hits give low values 1.03 | S. cerevisiae deletion strains, locus YMR125W, strain sto1, hits give low values 0.988 | S. cerevisiae deletion strains, locus YMR129W, hits give low values 1 | S. cerevisiae deletion strains, locus YMR205C, strain PFK2, hits give low values 0.971 | S. cerevisiae deletion strains, locus YMR223W, strain ubp8, hits give low values 1.03 | S. cerevisiae deletion strains, locus YMR231W, strain pep5, hits give low values 0.993 | S. cerevisiae deletion strains, locus YMR263W, strain SAP30, hits give low values 1.01 | S. cerevisiae deletion strains, locus YMR307W, strain GAS1, hits give low values 1.09 | S. cerevisiae deletion strains, locus YNL067W, strain RPL9B, hits give low values 1.01 | S. cerevisiae deletion strains, locus YNL071W, strain lat1, hits give low values 0.997 | S. cerevisiae deletion strains, locus YNL128W, strain TEP1, hits give low values 1.02 | S. cerevisiae deletion strains, locus YNL153C, strain GIM3, hits give low values 1.01 | S. cerevisiae deletion strains, locus YNL183C, strain NPR1, hits give low values 0.953 | S. cerevisiae deletion strains, locus YNL209W, strain ssb2, hits give low values 0.993 | S. cerevisiae deletion strains, locus YNL233W, strain BNI4, hits give low values 1.02 | S. cerevisiae deletion strains, locus YNL248C, strain rpa49, hits give low values 0.999 | S. cerevisiae deletion strains, locus YNL250W, strain rad50, hits give low values 1.02 | S. cerevisiae deletion strains, locus YNL271C, strain bni1, hits give low values 1.01 | S. cerevisiae deletion strains, locus YNL298W, strain CLA4, hits give low values 1.03 | S. cerevisiae deletion strains, locus YNL307C, strain MCK1, hits give low values 1.02 | S. cerevisiae deletion strains, locus YNL322C, strain KRE1 (second series), hits give low values 0.99 | S. cerevisiae deletion strains, locus YNL322C, strain KRE1, hits give low values 1.01 | S. cerevisiae deletion strains, locus YNR049C, strain mso1, hits give low values 0.996 | S. cerevisiae deletion strains, locus YNR052C, strain pop2, hits give low values 1.02 | S. cerevisiae deletion strains, locus YOL006C, strain TOP1, hits give low values 1.04 | S. cerevisiae deletion strains, locus YOL012C, strain htz1 1.03 | S. cerevisiae deletion strains, locus YOL147C, strain pex11, hits give low values 1.02 | S. cerevisiae deletion strains, locus YOR001W, strain rrp6, hits give low values 0.998 | S. cerevisiae deletion strains, locus YOR061W, strain CKA2, hits give low values 1.02 | S. cerevisiae deletion strains, locus YOR069W, strain VPS5, hits give low values 1.02 | S. cerevisiae deletion strains, locus YOR070C, strain gyp1, hits give low values 0.984 | S. cerevisiae deletion strains, locus YOR080W, strain dia2, hits give low values 0.987 | S. cerevisiae deletion strains, locus YOR083W, strain WHI5, hits give low values 0.985 | S. cerevisiae deletion strains, locus YOR106W, strain vam3, hits give low values 0.972 | S. cerevisiae deletion strains, locus YOR136W, strain idh2, hits give low values 1.02 | S. cerevisiae deletion strains, locus YOR144C, strain elg1, hits give low values 1.02 | S. cerevisiae deletion strains, locus YOR184W, strain ser1, hits give low values 1.04 | S. cerevisiae deletion strains, locus YOR231W, strain MKK1, hits give low values 0.994 | S. cerevisiae deletion strains, locus YOR265W, strain rbl2, hits give low values 0.996 | S. cerevisiae deletion strains, locus YOR270C, strain vph1, hits give low values 1.01 | S. cerevisiae deletion strains, locus YOR290C, strain snf2, hits give low values 0.989 | S. cerevisiae deletion strains, locus YOR316C, strain cot1, hits give low values 1.02 | S. cerevisiae deletion strains, locus YPL051W, strain arl3, hits give low values 0.976 | S. cerevisiae deletion strains, locus YPL055C, strain LGE1, hits give low values 1.03 | S. cerevisiae deletion strains, locus YPL078C, strain atp4, hits give low values 1 | S. cerevisiae deletion strains, locus YPL106C, strain sse1, hits give low values 0.976 | S. cerevisiae deletion strains, locus YPL240C, strain hsp82, hits give low values 0.995 | S. cerevisiae deletion strains, locus YPL241C, strain CIN2, hits give low values 1.01 | S. cerevisiae deletion strains, locus YPL256C, strain CLN2, hits give low values 0.971 | S. cerevisiae deletion strains, locus YPR119W, strain clb2, hits give low values 1.02 | S. cerevisiae deletion strains, locus YPR141C, strain kar3, hits give low values 1.03 | S. cerevisiae deletion strains, locus YPR163C, strain tif3, hits give low values 1.03 | S. cerevisiae deletion strains, locus YPR167C, strain met16, hits give low values 1.02 | S. cerevisiae deletion strains, strain wtn01, hits give low values 1.02 | S. cerevisiae strains, strain wild type, hits give low values 1.01
